Results on seven compounds are retold here after PubChem BioAssay (NCI).

Some test systems named below: NCI-H23 lung; NCI-H226 lung; NCI-H322M lung; HOP-62 NSCLC; NCI-H460 lung; HOP-92 NSCLC; NCI-H522 lung; A549/ATCC NSCLC; 786-0 renal; COLO 205 colon; DU-145 prostate; K-562 leukemia; MALME-3M melanoma; MDA-MB-231 breast; RXF 393 renal; SF-268 CNS; SF-295 CNS; SF-539 CNS; UACC-257 melanoma; M14 melanoma.
Common to all, as to test: NCI-60 one-dose screen, 48 h (100 = growth as untreated, 0 = no growth, -100 = all killed)
Common to all, as to details: 10 µM unless noted

Structures are written as SMILES. This is part of a sample that, as a whole, favours compounds with a hit. Of some 83,000 tested, about 20% had one in any assay.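 Percent growth is the endpoint: 0 to 100 indicates growth inhibition (40 means 60% inhibition), 0 means no net growth, and negative values indicate cell death.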 A number with no mark means an inactive call. The source made the active and inactive calls. Rule for the calls: active = growth percent below 10; inactive = the rest.

As to `COc1ccc(/C=C\c2cc(OC)c(OC)c(OC)c2)c(NS(=O)(=O)c2ccc(Cl)cc2)c1O`, the growth is 21.8% in the test on NCI-H23 lung; 18.4% in the test on NCI-H226 lung; 40.8% in the test with NCI-H322M lung; 49.8% with HOP-62 NSCLC; 8.23% (active) in the test on NCI-H460 lung; 48.3% with HOP-92 NSCLC. In addition, the growth in the test on NCI-H522 lung was -36% (active); in the test with A549/ATCC NSCLC it was 16.7%; in the test on 786-0 renal, 25.5%; in the test with COLO 205 colon, 20.9%; in the test with DU-145 prostate, -13.3% (active); with K-562 leukemia, 9.26% (active). Also, the growth with MALME-3M melanoma is 58%; in the test on MDA-MB-231 breast it was 8.54% (active); with RXF 393 renal, 37.2%; with SF-268 CNS, 16.2%; in the test on SF-295 CNS, 0.936% (active); in the test on SF-539 CNS, 2.9% (active). Further, the growth is 39.1% in the test with UACC-257 melanoma and 12.8% in the test on M14 melanoma.
Turning to `O=C1NC(=O)C(=Cc2cn(CCCCCCn3c4ccccc4c(=O)c4ccccc43)c3ccccc23)C(=O)N1`, the growth in the test on NCI-H23 lung was 82.5%; in the test on NCI-H226 lung, 67.2%; in the test with NCI-H322M lung it was 85.8%; in the test on HOP-62 NSCLC, 86.7%; in the test on NCI-H460 lung, 34.2%; in the test on HOP-92 NSCLC it was 96.1%. Moreover, the growth in the test on NCI-H522 lung is 73.3%; in the test on A549/ATCC NSCLC, 92.4%; in the test on 786-0 renal, 96.8%; with COLO 205 colon, 92.3%; in the test on DU-145 prostate, 96.8%; in the test on K-562 leukemia it was 77.4%. For the same compound, the growth in the test on MALME-3M melanoma is 95.8%; in the test on MDA-MB-231 breast, 69.1%; with RXF 393 renal, 127%; in the test on SF-268 CNS, 94.5%; with SF-295 CNS, 65.7%; in the test with SF-539 CNS, 93%. Moreover, the figures for the growth in the test on UACC-257 melanoma and in the test on M14 melanoma were 104% and 94.1%, respectively.
For the compound `N#C[Se]CCN1C(=O)c2ccccc2C1=O`, the growth is 39.4% with NCI-H23 lung; 36.3% in the test on NCI-H226 lung; 24.4% with NCI-H322M lung; 26.4% with HOP-62 NSCLC; 15.8% with NCI-H460 lung; -3.49% (active) in the test with HOP-92 NSCLC. The growth with NCI-H522 lung is 20.2%; in the test on A549/ATCC NSCLC it was 30.6%; in the test on 786-0 renal, 52%; in the test on COLO 205 colon, 61.6%; with DU-145 prostate, 35.1%; with K-562 leukemia, 26.1%. The growth was 17.7% in the test with MALME-3M melanoma; 55.9% in the test with MDA-MB-231 breast; -9.88% (active) in the test on RXF 393 renal; 20.2% in the test on SF-268 CNS; 6.62% (active) with SF-295 CNS; 33.4% with SF-539 CNS. In addition, the values for the growth with UACC-257 melanoma and in the test on M14 melanoma were 7.13% (active) and 25.5%, respectively.
Turning to `CC(=O)O[C@H]1CC[C@H]2[C@@H]3CC=C4c5nc(-c6ccccc6)sc5CC[C@]4(C)[C@H]3CC[C@]12C`, the growth is 71.7% in the test on NCI-H23 lung; 95.5% in the test with NCI-H226 lung; 91.4% in the test with NCI-H322M lung; 72.1% in the test with HOP-62 NSCLC; 39.4% in the test with NCI-H460 lung; 102% in the test with HOP-92 NSCLC. Besides, the growth was 43.8% with NCI-H522 lung; 57.9% in the test on A549/ATCC NSCLC; 66.3% with 786-0 renal; 7.45% (active) in the test with COLO 205 colon; 86.1% with DU-145 prostate; 8.09% (active) with K-562 leukemia. For the same compound, the growth in the test on MALME-3M melanoma was 93.9%; in the test on MDA-MB-231 breast, 64.2%; in the test on RXF 393 renal, 79.2%; in the test on SF-268 CNS, 78.9%; with SF-295 CNS it was -0.49% (active); with SF-539 CNS, 13.8%. The growth in the test on UACC-257 melanoma was 64.6%; with M14 melanoma, 61.5%.
For the compound `CC(C)[C@]12O[C@H]1[C@@H]1O[C@]13[C@]1(O[C@H]1C[C@H]1c4c(C(=O)c5ccccc5)oc(OC(=O)c5ccccc5)c4CC[C@@]13C)[C@@H]2O`, the growth with NCI-H23 lung is -14.9% (active); with NCI-H226 lung it was -12.8% (active); in the test with NCI-H322M lung it was 9.46% (active); in the test on HOP-62 NSCLC it was -0.399% (active); in the test on NCI-H460 lung, 9.07% (active); with HOP-92 NSCLC, -9.38% (active). The growth in the test with NCI-H522 lung was -39.6% (active); in the test on A549/ATCC NSCLC, 1.72% (active); in the test with 786-0 renal it was 1.31% (active); in the test with COLO 205 colon, -57% (active); in the test with DU-145 prostate, 0.787% (active); in the test with K-562 leukemia, -12.5% (active). Besides, the growth with MALME-3M melanoma is -59.1% (active); with MDA-MB-231 breast, 34.3%; in the test with RXF 393 renal, -81.1% (active); in the test on SF-268 CNS it was -20.7% (active); with SF-295 CNS, 8.47% (active); with SF-539 CNS it was -40.6% (active). The growth is -25.5% (active) in the test with UACC-257 melanoma and -73.7% (active) in the test on M14 melanoma.
In the case of `C=C1C[C@](OC)([C@H](O)C(=O)N[C@@H](OC)[C@@H]2C[C@@H](O)C(C)(C)[C@@H](C[C@@H](COC)OC)O2)O[C@H](C)[C@@H]1C`, the growth in the test with NCI-H23 lung was -27.7% (active); with NCI-H226 lung it was -75.5% (active); in the test with NCI-H322M lung, -21% (active); in the test with HOP-62 NSCLC, -35.4% (active); with NCI-H460 lung it was -41.4% (active); in the test on HOP-92 NSCLC, -65.1% (active). Also, the growth was -55.1% (active) in the test with NCI-H522 lung; -49.1% (active) with A549/ATCC NSCLC; -61.9% (active) in the test on 786-0 renal; -15.6% (active) in the test on COLO 205 colon; -49.9% (active) in the test with DU-145 prostate; -50.1% (active) in the test on K-562 leukemia. In addition, the growth with MALME-3M melanoma was -71.1% (active); in the test with MDA-MB-231 breast, -55.7% (active); with RXF 393 renal, -92.7% (active); with SF-268 CNS, -32.4% (active); in the test with SF-295 CNS, -51.4% (active); in the test with SF-539 CNS, -65.9% (active). Also, the growth with UACC-257 melanoma is -53.4% (active); with M14 melanoma it was -54.6% (active).
On to `COc1ccc(/C=C\c2cc(OC)c(OC)c(OC)c2)c(NS(=O)(=O)c2ccc(F)cc2)c1O`, for which the growth was 27.4% with NCI-H23 lung; 35.1% in the test with NCI-H226 lung; 53.6% with NCI-H322M lung; 71.3% with HOP-62 NSCLC; 5.54% (active) in the test with NCI-H460 lung; 43.3% in the test on HOP-92 NSCLC. Besides, the growth was -18.6% (active) in the test on NCI-H522 lung; 23.9% in the test with A549/ATCC NSCLC; 18.4% in the test with 786-0 renal; 0.893% (active) with COLO 205 colon; -19.1% (active) in the test on DU-145 prostate; 18.3% with K-562 leukemia. The growth in the test with MALME-3M melanoma was 94.3%; in the test with MDA-MB-231 breast, 8.05% (active); in the test with RXF 393 renal, 23.5%; in the test with SF-268 CNS, 15.1%; in the test on SF-295 CNS, 4.99% (active); in the test with SF-539 CNS, 2.76% (active). Moreover, the growth in the test on UACC-257 melanoma was 66.5%; with M14 melanoma it was 6.43% (active).
